Bioassay records (PubChem)
In the library only some 2.6% were active in any assay of this set; here they are far more common.
KCNH2 3.1 block: qHTS for Inhibitors of KCHN2 3.1: Mutant qHTS; U2OS KCNH2 3.1, thallium flux FluxOr; active compounds read low; 340,000 compounds, 0.95% hits; AID 720553, 2013; activity change, % (tested at about 1.8 µM);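 active = maximum activity change below -70%; inconclusive = maximum activity change from -70% to -50%; inactive = maximum activity change above -50%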;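 note: thallium influx rate constant from kinetic fluorescence after stimulation buffer; % is set by controls: 0 for no effect and ±100 for the full control effect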
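U2OS cells transduced with KCNH2 3.1 mutant virus (1.77 x 10^8 /mL, 4 h), plated overnight at 37 C, loaded 45 min with FluxOr dye plus Red40 quencher. Thallium flux rate constant from kinetic reads after stimulation buffer, normalised to controls.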
p53 reactivation: qHTS assay for re-activators of p53 using a Luc reporter; 320,000 compounds, 0.063% hits; H1299 p53-A138V BP100-luciferase reporter, luminescence, 24 h; Potency, µM (top dose mostly 92.2 µM), for inactives: at the top dose activity change, positive = activation, usual class: activators; active = well fitted activation curve with a large enough effect; inconclusive = small, poorly fitted or top-dose-only effect; inactive = no such curve, though single readings can be large or run the other way; note: potency is the fitted concentration of half-maximal effect; % of control where 0% means no effect; nearly all actives have a fitted effect of over 45% in size
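p53-null H1299 cells stably carrying temperature-sensitive p53-A138V and a BP100-luciferase reporter were pinned with compounds (4-point, 1:5 series) and held 24 hrs at 37 deg C. Luminescence was read 10 min after detection reagent.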
TRPV1 agonist: HTS Assay for Compounds that Act as Agonists of the Vanilloid Receptor 1. Transient receptor potential cation channel subfamily V member 1 (Homo sapiens), Q8NER1. TRPV1-expressing cells, Fluo-8 calcium influx, agonist mode. activation, % at 8.33 µM. 320,000 compounds, 0.19% hits; in the data active = activation above about 80%; inconclusive = between about 30% and that limit; note: 0% is about no effect
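Cells expressing TRPV1 were dye-loaded with Fluo-8 and read kinetically: 10 s baseline, 3 min after compound (agonist portion), then 2 min after EC20 capsaicin (allosteric enhancer portion). Calcium-bound dye fluorescence at 480/520 nm.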
hERG WT inh: qHTS for Inhibitors of KCHN2 3.1: Wildtype qHTS. 340,000 compounds, 0.37% hits. U2OS, BacMam KCNH2, thallium flux FluxOr; active compounds read low. activity change, % at 1.84 µM. Voltage-gated inwardly rectifying potassium channel KCNH2 (Homo sapiens), Q12809;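 active = maximum activity change below -70%; inconclusive = maximum activity change between -70% and -50%; inactive = maximum activity change above -50%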; note: % is set by controls: 0 for no effect and ±100 for the full control effect
Target sequence (Q12809 whole entry, looked up): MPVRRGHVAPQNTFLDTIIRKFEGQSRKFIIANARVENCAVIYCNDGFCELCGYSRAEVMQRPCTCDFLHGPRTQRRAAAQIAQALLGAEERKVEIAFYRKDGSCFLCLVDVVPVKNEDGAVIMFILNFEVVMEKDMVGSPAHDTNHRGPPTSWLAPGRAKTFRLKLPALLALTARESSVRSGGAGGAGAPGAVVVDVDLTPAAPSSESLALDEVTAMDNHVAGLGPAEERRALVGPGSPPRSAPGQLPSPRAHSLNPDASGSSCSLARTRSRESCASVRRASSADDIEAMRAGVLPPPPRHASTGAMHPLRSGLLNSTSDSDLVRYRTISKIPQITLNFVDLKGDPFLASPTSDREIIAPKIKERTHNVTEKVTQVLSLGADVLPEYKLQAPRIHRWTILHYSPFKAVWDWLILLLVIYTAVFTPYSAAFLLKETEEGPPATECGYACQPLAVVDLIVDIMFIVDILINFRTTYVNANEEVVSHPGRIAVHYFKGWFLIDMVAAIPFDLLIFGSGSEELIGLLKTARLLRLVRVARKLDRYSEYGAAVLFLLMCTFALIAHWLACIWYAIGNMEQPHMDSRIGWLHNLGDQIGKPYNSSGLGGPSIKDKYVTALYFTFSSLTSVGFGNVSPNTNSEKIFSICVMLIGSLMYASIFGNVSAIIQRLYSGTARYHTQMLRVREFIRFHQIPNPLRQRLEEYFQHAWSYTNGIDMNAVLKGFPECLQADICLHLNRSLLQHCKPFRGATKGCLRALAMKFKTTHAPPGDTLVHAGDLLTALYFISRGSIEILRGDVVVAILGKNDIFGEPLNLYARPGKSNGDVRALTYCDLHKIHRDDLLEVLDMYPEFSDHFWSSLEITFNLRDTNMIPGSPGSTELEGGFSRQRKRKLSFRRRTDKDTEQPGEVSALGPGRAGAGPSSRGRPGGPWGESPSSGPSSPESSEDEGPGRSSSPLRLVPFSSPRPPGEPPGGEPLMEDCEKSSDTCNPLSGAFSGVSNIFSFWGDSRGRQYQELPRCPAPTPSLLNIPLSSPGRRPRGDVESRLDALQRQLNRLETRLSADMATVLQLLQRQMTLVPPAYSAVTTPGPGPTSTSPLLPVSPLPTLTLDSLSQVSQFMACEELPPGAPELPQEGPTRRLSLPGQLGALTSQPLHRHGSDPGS
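U2OS cells transduced with wild-type KCNH2 virus are loaded with FluxOr dye for 45 min, and thallium flux is measured in kinetic reads before and after stimulation buffer. Rate constants are normalized to DMSO controls.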
ClpP mod: qHTS Assay for Activators of ClpP; 340,000 compounds, 1.9% hits; purified B. subtilis ClpP, FRET peptide cleavage, 20 min; AID 651965, 2013; ATP-dependent Clp protease proteolytic subunit (Bacillus subtilis (strain 168)), P80244; Potency, µM (top dose mostly 57.5 µM), for the others: at the top dose activity change, negative = active; active = well fitted falling curve with a large enough effect; inconclusive = small, poorly fitted or top-dose-only effect; inactive = no such curve, though single readings can be large or run the other way; note: potency is the fitted concentration of half-maximal effect; the source files actives as falling curves though it sought activators and does not explain the sign; nearly all actives have a fitted effect of over 65% in size
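Purified B. subtilis ClpP, 10 microg/mL final in Tris/HCl pH8 with KCl, BSA, glycerol and Tween-20, cleaved an Abz/nitrotyrosine-quenched decapeptide. Fluorescence (ex 320, em 430) was read at 0 and 20 min at room temperature. Delta was normalized to 5.8 microM ADEP and DMSO/no-enzyme controls.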
TRPV1 PAM: HTS Assay for Compounds that Act as Potentiators of the Vanilloid Receptor 1; TRPV1-expressing cells, Fluo-8 calcium influx, capsaicin EC20 potentiation; potentiation, % at 8.33 µM; 320,000 compounds, 0.02% hits; in the data active = potentiation above about 80%; inconclusive = between about 30% and that limit; note: 0% is about no effect
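Cells expressing TRPV1 were dye-loaded with Fluo-8 and read kinetically: 10 s baseline, 3 min after compound (agonist portion), then 2 min after EC20 capsaicin (allosteric enhancer portion). Calcium-bound dye fluorescence at 480/520 nm.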
* hit, by the source's call; ? = inconclusive; · = no result given.

SMILES | KCNH2 3.1 block | p53 reactivation | TRPV1 agonist | hERG WT inh | ClpP mod | TRPV1 PAM
Cc1cc(C)cc(NS(=O)(=O)c2c(C)nc3scc(C)n3c2=O)c1 | · | · | · | · | 0.7% | ·
COc1ccc(-c2cn3c(C)c(C(=O)N4CCCc5ccccc54)sc3n2)cc1 | 6.4 | · | · | 1.3 | -2.6% | ·
Cc1cc(=O)oc2cc(OCC(=O)Nc3cccc(S(=O)(=O)N(C)C)c3)ccc12 | 6.2 | 6.7% | 3.1 | 2.3 | -13.3% | 4.3
COc1ccc(CC(=O)Nc2ccc(S(=O)(=O)N3CCCCC3)cc2)cc1OC | -3.4 | -26.8% | 87.9* | 3.7 | -3.3% | -12.2
Cc1ccc(NC(=O)c2cnc(N3CCCCC3)c3ccccc23)cc1Cl | · | · | · | · | 31.6µM* | ·
Cc1cccc(CCNS(=O)(=O)c2ccc(S(=O)(=O)N3CCC(C)CC3)cc2)c1 | -78.8* | · | · | -5.8 | 2.6% | ·
O=C(Cc1ccc(F)cc1)NC1CCCCCC1 | -86.8* | ? | ? | 2.6 | 39.9% | -13.6
Cc1cccc(NC(=O)COc2ccc3c(c2)CCC3)n1 | -17.2 | 19.6% | ? | -4.0 | 28.2µM* | -19.2
COc1cc(/C=N/NC(=O)C2CCN(CC(O)COCc3ccccc3)CC2)ccc1O (configuration not stated) | -99.1* | -0.1% | 1.2 | -128.2* | ? | -4.3
COc1ccc(Cn2c(SCC(=O)NCc3ccc(Cl)cc3)nc3ccsc3c2=O)cc1 | · | · | · | · | 0.2% | ·
O=C1CCN(CCc2ccccc2)CCN1[C@H](COc1ccccc1)c1ccccc1 | -114.7* | · | 3.9 | -130.3* | 0.8% | -8.4
COc1ccc(-c2nc(CC(=O)O)cs2)cc1 | 1.7 | 1.6% | 2.1 | -2.0 | 22.4µM* | -5.1
Cc1ccc(NC(=O)c2ccccc2F)nc1 | 3.9 | 15.3% | 0.9 | 8.1 | 15.8µM* | ?
CCOC(=O)c1ccc(CN(Cc2ccc(OC)cc2)S(=O)(=O)c2cccc(C(F)(F)F)c2)cc1 | · | · | · | · | -2.2% | ·
CN(C)c1ccc(/C=C/c2cc3ccccc3c[n+]2C)cc1 | · | · | · | · | -1.8% | ·
Cc1ccccc1-n1nc(CO)c(C(=O)NCc2cccs2)n1 | · | · | · | · | -2.1% | ·
CCOc1ccc(/C=N/NC(=O)c2csc(C)c2C)c(OCC)c1 | -80.8* | 21.9% | 10.3 | -8.3 | -19.2% | -3.5
CC(=O)CSc1nc(-c2ccccc2)c(-c2ccccc2)o1 | -11.0 | -3.7% | 28.6 | -5.1 | 28.2µM* | -10.1
CCc1cccc(C)c1NC(=O)COC(=O)c1ccc2c(c1)S(=O)(=O)c1ccccc1C2=O | -7.1 | 10.8% | 3.9 | -1.0 | -2.2% | 7.1
O=C(N/N=C/c1sc2ccccc2c1O)c1ccccc1 | 0.0 | 14.1µM* | 25.4 | -2.6 | -1.1% | -13.7
O=C(CSc1nc2ccccc2c(=O)[nH]1)N1CCN(S(=O)(=O)c2ccccc2)CC1 | 16.8 | 2.1% | -1.7 | 10.9 | -2.4% | -11.7
CCN(CC(=O)Nc1c(F)cccc1F)C(=O)c1cccc(S(=O)(=O)NCc2ccccc2)c1 | 5.2 | -5.1% | -0.7 | -219.3* | -4.0% | 13.0
COc1ccc(NC(=O)c2ccc(C)cc2)c(OC)c1 | -154.0* | ? | 8.6 | -170.2* | -1.1% | -12.6
Cc1ccc(OCCSc2nc(NC(C)C)nc(NC(C)C)n2)cc1 | -76.1* | -2.4% | -0.3 | -0.8 | -1.3% | -7.3
Cn1c2ccc(F)cc2c2ncn(Cc3ccccn3)c(=O)c21 | -20.8 | -3.8% | 13.9 | 3.8 | -0.1% | -4.4
SMILES | KCNH2 3.1 block | p53 reactivation | TRPV1 agonist | hERG WT inh | ClpP mod | TRPV1 PAM
Nc1ncc2[nH]c(N)nc2n1 | 9.4 | · | · | 1.6 | · | ·
CN1c2ccccc2C(C)(C)C12C=Nc1c(cc(N3CCOCC3)c3ccccc13)O2 (configuration not stated) | -4.5 | -9.9% | 1.2 | 6.5 | 28.2µM* | 4.3
COc1ccc(N2CCN(CC(O)COc3ccc(F)cc3)CC2)cc1 (configuration not stated) | -42.3 | -0.1% | -5.2 | 18.2 | -2.9% | 16.0
Cc1cccc(C)c1OCc1cc(C(=O)NC2CCC2)no1 | -94.2* | 27.5% | ? | 12.5 | 4.2% | -11.8
COc1ccc(N2CCN(Cc3nc(N)nc(Nc4ccc(C)c(Cl)c4)n3)CC2)cc1 | -73.0* | 2.7% | -1.3 | 31.4 | 4.2% | 6.5
Cc1cc(NC(=O)c2cc(-c3ccccn3)nc3ccccc23)no1 | -47.4 | -4.8% | 0.3 | 22.5 | -7.0% | -4.5
Cc1cccc(N2CC(C(=O)OCC(=O)c3ccc(OC(=O)c4cccs4)cc3)CC2=O)c1C (configuration not stated) | -11.7 | 1.7% | -2.6 | 1.4 | 31.6µM* | 1.6
COc1ccc(C2CC(c3ccc(Cl)cc3)Nc3nc(NC(=O)c4ccco4)nn32)cc1 (configuration not stated) | -71.4* | -17.7% | -2.6 | -37.8 | -0.2% | 7.8
COc1cc(OC)c2c(OC)cccc2n1 | 9.2 | 13.6% | -2.2 | 7.2 | 17.8µM* | -0.5
CCn1c(SCC(=O)O)nnc1-c1ccc(S(=O)(=O)N2CCCC2)cc1 | 2.5 | 1.7% | -1.9 | 0.4 | · | 1.8
COc1cc2[nH]c(=O)n(CCC(=O)NCCC(C)C)c(=O)c2cc1OC | 4.4 | -0.9% | -5.0 | -10.1 | 20µM* | 0.0
COc1ccc(-c2cc(C(=O)Nc3ccc(OC)cc3OC)no2)cc1 | -108.3* | -2.2% | -4.7 | 1.6 | -0.1% | 26.6
NS(=O)(=O)c1ccc(S(=O)(=O)N2CCCC(c3ccccc3)C2)cc1 (configuration not stated) | -7.6 | · | · | 6.1 | -1.4% | ·
O=C(O)CCCC(=O)NNC(=O)c1cccc(Br)c1 | -97.5* | -4.3% | 1.8 | 6.4 | · | 1.4
OC(COc1ccc(Cl)cc1)CN1CCC(Cc2ccccc2)CC1 (configuration not stated) | -125.3* | 7.5% | 3.0 | -93.5* | -0.6% | 4.9
CC1CCc2[nH]c3ccc(C(=O)N(C)CC(=O)Nc4ccccc4Br)cc3c2C1 (configuration not stated) | -1.1 | -10.9% | 2.9 | 2.3 | 15.8µM* | -0.2
O=C1c2ccccc2C(=O)N1C1C(=O)N2CCSC12C(=O)OCc1ccccc1 (configuration not stated) | 14.1 | · | · | -20.6 | -1.8% | ·
COc1ccc(-c2nnc(SCC(=O)Nc3ccc(Cl)cc3)s2)cc1 | · | · | · | · | -22.3% | ·
Nc1nc(SCC(=O)O)c2[nH]cnc2n1 | · | · | · | · | -10.5% | ·
COc1ccc2c3c(c(=O)oc2c1OCC(=O)O)CCCC3 | 10.1 | -1.1% | -2.5 | 0.1 | 20µM* | -8.3
